Test results published in the supplement of paper PMC11417369.
± gives the standard deviation of the averaged measurements. Whole data set: some 25,000 sequences, median “ln(normalized median fluorescence intensity)” near 7.9, cut for the highest 2% near 11. The full list was thinned out, with the highest values kept by preference.

Each sequence was assayed on PfAP2-I AP2 domain 3 (GST-tagged) (assay: gcPBM binding intensity (ln(normalized median fluorescence intensity)); higher = stronger DNA binding).
Summary of the method: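 In this array assay, P. falciparum DNA-binding domains with a GST tag, expressed in E. coli, were applied for 1 h to primer-extended double-stranded 36-bp intergenic genomic probes and negative controls on an Agilent 4 × 180k array. Bound protein was visualised with Alexa488 anti-GST antibody at 488 nm. Binding intensity is the highest Masliner-normalised natural-log median intensity across replicate spots of either probe orientation.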

“TAAAATATTATCTACGCACACATTAAAATAAAAAAA [CACACA_site3709]” and “ACTTTAAAAAGATTCACACAAAATATATAAAAATAT [CACACA_site5334]” are within error of each other in “gcPBM binding intensity (ln)” value: 8.32 ± 0.2 for the first, 7.75 ± 0.39 for the second.

“AGAATTTTATTATATTGTACTTTTTATAAACCTTGT [XGTACX_site7495]” and “ATTAAAACACAATATTCACACATGTATATTATATAT [CACACA_site5191]” are within error of each other in “gcPBM binding intensity (ln)” value: 7.7 ± 0.71 for the first, 7.72 ± 0.51 for the second.

“CATATATATATATGAACACACAAAAAGAATATTTCC [CACACA_site1493]” and “GAATATGTAAAGAAAGGTACACATGAAAATATGTGT [XGTACX_site446]” are within error of each other in “gcPBM binding intensity (ln)” value: 7.62 ± 0.63 for the first, 7.71 ± 0.66 for the second.

Compared with GATGTTTCTATTTTAGTGCATTTTAAATAAATAAAT, “ATGAATACAAAATTATACAAAATTATCAAAAGTATG [CACACA_negctrl_site1453]” is lower in “gcPBM binding intensity (ln)” value: 10.4 ± 0.12 for the first, 7.5 ± 0.49 for the second.

Going from “TTGTATACATAAAATGGTACAGAATATATAATTCTA [XGTACX_site7236]” to “ATTTTATGAAATGTTGCACACAAAAAACAACATGTT [CACACA_site8408]”, the “gcPBM binding intensity (ln)” value rises from 7.45 ± 0.61 to 8.95 ± 0.092.

Going from “AAATATATGTTATATGTGCACTTTTTTTTTTTTTTT [GTGCAC_site9667]” to AATAACTATATATGTGTGCACAAAAATTTGACATAA, the “gcPBM binding intensity (ln)” value rises from 10.21 ± 0.035 to 10.7 ± 0.049.

Going from ATAATATATGTATGTATGCACTTTTATTATTTTTTT to TATTTTTGGTTATGTGTGCACTATGAACAACAAAAT, the “gcPBM binding intensity (ln)” value rises from 8.96 ± 0.15 to 11.4 ± 0.26.

Compared with TATATATAAATATATGTGCACTTTTTATATTTATAT, “TATATTATTTATTTTTGTACATATTATGAATGAATA [XGTACX_site3971]” is lower in “gcPBM binding intensity (ln)” value: 11 ± 0.13 for the first, 7.73 ± 0.33 for the second.

First: ACTCAAACCTTTAGAGTGCAAAAAAAAAAAAAAAAA [GTGCAC_site9952]
Second: TTTTTTAAAAGATAATATTTTATTAATGTATTCTCA [GTGCAC_negctrl_site598]
The “gcPBM binding intensity (ln)” value of the first is higher: 10 ± 0.21 for the first, 7.2 ± 0.55 for the second.

“TTAAAAAAATATTGAAGTACACACATTATAAACTTT [XGTACX_site3548]” and “TAGGAAAAAAATACAGTGCAATTTTTATATAAATAA [GTGCAC_site9979]” are within error of each other in “gcPBM binding intensity (ln)” value: 7.89 ± 0.38 for the first, 8.62 ± 0.5 for the second.

CTTTTTTTGACCTTAGTGCAAATAACTATATATTAT and “AAATAAATTTGACCAGTGCAATAACTTTGTATACCT [GTGCAC_site9446]” are within error of each other in “gcPBM binding intensity (ln)” value: 10.5 ± 0.41 for the first, 11.2 ± 0.64 for the second.

Compared with “AAAAAAAAAGAAAAATGTACATACATAAATATATAT [XGTACX_site5664]”, “TAATTGATTCTTCACCGTACTCACACATATATATAT [XGTACX_site6530]” is higher in “gcPBM binding intensity (ln)” value: 7.77 ± 0.68 for the first, 8.99 ± 0.085 for the second.

Compared with “TGTGCATAATTTTGTGCACACCACGCTAATAATTTT [CACACA_site2915]”, “ATATATATATAATTTGTACACACAAATATGCATATA [CACACA_site9136]” is lower in “gcPBM binding intensity (ln)” value: 11.4 ± 0.48 for the first, 9.18 ± 0.24 for the second.

Compared with AGTATAAGCATTATTGTGCACATAATTATAATTTTT, “CATATATAAAATATATGTACTTATAGAACATAATTT [XGTACX_site1936]” is lower in “gcPBM binding intensity (ln)” value: 10.6 ± 0.53 for the first, 7.3 ± 0.35 for the second.

First: TTTGTTCATATTATTGTGCACTTAAACGTAACAAAA [GTGCAC_site9505]
Second: TTTTTGTAAAATAAACGTACAAAACAATTGTTCATT [XGTACX_site6537]
The “gcPBM binding intensity (ln)” value of the first is higher: 11.3 ± 0.39 for the first, 7.82 ± 0.4 for the second.

“AAATACTTAACATTGGTGCATATTTGTAAAATTATT [GTGCAC_site9515]” and “TAATAAAAAAAGTGCACACACATAATATATATATAT [CACACA_site3340]” are within error of each other in “gcPBM binding intensity (ln)” value: 10.3 ± 0.55 for the first, 9.93 ± 0.37 for the second.

Going from “ATATATATATAGTGCACACATATAAAATATATATAA [CACACA_site2745]” to ATGAAACACTCCATAGTGCAAAATATATATTATATT, the “gcPBM binding intensity (ln)” value falls from 11.29 ± 0.078 to 10.27 ± 0.057.

Going from “AAAAATAAATATATATGTACACATATGTATACAATA [XGTACX_site4692]” to “ATATAAATATAGTGTGCACACACATAATATATATAT [CACACA_site8713]”, the “gcPBM binding intensity (ln)” value rises from 7.65 ± 0.38 to 9.49 ± 0.11.

First: ATTACACATATAGTAGTGCAATAACTCCAAAAAAAA
Second: AATAATAAAAAAAGTGCACACACATAATATATATAT [CACACA_site9100]
The “gcPBM binding intensity (ln)” value of the first is higher: 11.4 ± 0.6 for the first, 9.95 ± 0.014 for the second.

First: AATACAATAAAATAGTGTACATATATATTATGTATA [XGTACX_site8258]
Second: TTAACATACACTCTAGTGCATATATATAACAAAATA [GTGCAC_site9724]
The “gcPBM binding intensity (ln)” value of the first is lower: 7.63 ± 0.27 for the first, 10 ± 0.17 for the second.

TTATACAGGACAATAGTGCACATAAATATATGTATA and “ATATATATATATAGTGCACACATATAAAATATATAT [CACACA_site8884]” are within error of each other in “gcPBM binding intensity (ln)” value: 11.2 ± 0.51 for the first, 11.5 ± 0.15 for the second.

Compared with “TATATATATATGTGCACACATAATAAAAAAAAAAAT [CACACA_site3831]”, “TTTTCTTTTTGTTCGTGTACACACATGAAATTTATA [XGTACX_site3301]” is lower in “gcPBM binding intensity (ln)” value: 10.3 ± 0.11 for the first, 8.78 ± 0.68 for the second.

First: TACAGAAATTTATATATATATATATATATATATATA [XGTACX_negctrl_site209]
Second: ATATAAAACTAATTTCTTTTTCTCCTTTTATTTTGT [CACACA_negctrl_site1251]
The “gcPBM binding intensity (ln)” value of the first is higher: 9.39 ± 0.54 for the first, 7.8 ± 0.59 for the second.

“AACAAACAAATAGTTTATTTTGATTTTTTTAAAAAT [CACACA_negctrl_site693]” and “AATAAAATTTGCGATGCACACAGAATAGCTAATATG [CACACA_site8983]” are within error of each other in “gcPBM binding intensity (ln)” value: 7.36 ± 0.65 for the first, 7.96 ± 0.57 for the second.

“TATATATAAATATATACACACATGAAAATAAATAAA [CACACA_site2514]” and “TTGAAAAATGAGCACACACACAAATACATACATATT [CACACA_site3231]” are within error of each other in “gcPBM binding intensity (ln)” value: 7.67 ± 0.45 for the first, 7.97 ± 0.36 for the second.

“ATATTTTTTTTTTTCACACACATTTATATTGTATTA [CACACA_site5695]” and “TTAGCAACTATTACTACACACATTTTTATATAACTT [CACACA_site6762]” are within error of each other in “gcPBM binding intensity (ln)” value: 8.01 ± 0.79 for the first, 7.84 ± 0.59 for the second.

“TTTAAAATAAATTAATAGAACAAAAATAAAATGATT [GTGCAC_negctrl_site375]” and “AAATTAAAGGCATAAAAGAAAATATTTAATAAAAAA [CACACA_negctrl_site1689]” are within error of each other in “gcPBM binding intensity (ln)” value: 7.78 ± 0.67 for the first, 7.71 ± 0.73 for the second.

Going from “ATAGGCACTTTTTGCACACGTATGAATAACAAAATA [CACACA_site5069]” to “ATATGCACTTTTTGCACACGTATGAATAACAAAATA [CACACA_site1810]”, the “gcPBM binding intensity (ln)” value rises from 9.54 ± 0.13 to 10 ± 0.25.

Compared with “TTATATGCACTTTTTGCACACGTATGAATAACAAAA [CACACA_site1811]”, “ATAAACATCTAGTGCTGTACACAATTTGATTTTTTT [XGTACX_site3110]” is lower in “gcPBM binding intensity (ln)” value: 10.8 ± 0.86 for the first, 8.9 ± 0.31 for the second.

“TATTTTTTTTTATTTTTTTTTATTTTGTTTTTTTAT [TGCATGCA_negctrl_site315]” and “AAAAAAATTAAATCAAGTACTCATTCTTAAATTATA [XGTACX_site1274]” are the same in “gcPBM binding intensity (ln)” value: 7.32 ± 0.52 for the first, 7.32 ± 0.49 for the second.
